PP1 counter: PP1-alpha (human) inhibition in PP5 counter-screen. hit rate 0.9% among 320,000. P62136. purified PP1alpha, OMFP fluorescence. inhibition, % at 6.7 µM. AID 2235;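 active = inhibition above the mean inhibition of all tested compounds plus 3 SD, computed separately for each screening campaign, cut at about 15% in these data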
PAFAH1B3 inh: PAFAH1B3 (human) inhibition. Q15102. recombinant PAFAH1B3, FP-rhodamine probe, fluorescence polarization. inhibition, % at 3.39 µM. hit rate 0.28% among 340,000. AID 492972;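 active = inhibition above the screen-wide average of all tested compounds plus 3 SD, cut at about 25% in these data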
PAFAH1B2 FP inh: blocks human PAF acetylhydrolase 1b catalytic subunit 2; P68402; recombinant PAFAH1B2, FP-rhodamine activity probe, fluorescence polarization; inhibition, % at 3.39 µM; hit rate 1.2% among 340,000; AID 492953;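 active = inhibition above the mean of all tested compounds plus 3 SD, cut at about 24% in these data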
PP5 primary: blocks human protein phosphatase 5 activity | P53041 | purified PP5c, OMFP substrate fluorescence | inhibition, % at 6.7 µM | hit rate 0.18% among 320,000;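 active = inhibition above the campaign's mean inhibition across all tested compounds plus 3 SD, cut at about 9.5% in these data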
pPAFAH inh: inhibitors of human plasma PAF acetylhydrolase (pPAFAH) | inhibition, % at 3.39 µM | hit rate 1.5% among 330,000 | recombinant pPAFAH, FP-rhodamine probe fluorescence polarization;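 active = inhibition above the mean inhibition across the screen plus 3 SD, cut at about 25% in these data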;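 also: inhibitors block binding of the rhodamine activity-based probe so polarization drops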
Target sequence (Q13093 whole entry, looked up): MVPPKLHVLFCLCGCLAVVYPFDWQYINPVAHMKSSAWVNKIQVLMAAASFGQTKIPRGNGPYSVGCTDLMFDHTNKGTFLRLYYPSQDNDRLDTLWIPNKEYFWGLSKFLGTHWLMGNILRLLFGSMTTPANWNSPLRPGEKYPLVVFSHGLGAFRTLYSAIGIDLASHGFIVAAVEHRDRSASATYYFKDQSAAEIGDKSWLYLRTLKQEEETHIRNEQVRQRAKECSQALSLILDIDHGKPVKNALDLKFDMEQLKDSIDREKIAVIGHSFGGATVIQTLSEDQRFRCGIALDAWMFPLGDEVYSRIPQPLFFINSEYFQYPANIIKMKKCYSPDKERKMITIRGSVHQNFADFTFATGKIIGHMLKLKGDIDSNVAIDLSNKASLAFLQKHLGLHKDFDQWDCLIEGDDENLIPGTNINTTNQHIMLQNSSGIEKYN
PAFAH2 FP inh: PAFAH2 (human) inhibition. hit rate 0.99% among 340,000. recombinant PAFAH2, FP-rhodamine activity probe, fluorescence polarization. inhibition, % at 3.39 µM. Q99487. AID 492956;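 active = inhibition above the mean over all tested compounds plus 3 SD, cut at about 30% in these data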;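 also: inhibitors block probe labeling of enzyme so polarization drops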
A number is an active result; n = inactive; x = not tested or not shown. This is a sample that favours compounds with a hit; in the whole collection about 3.4% have one here.

SMILES | PP1 counter | PAFAH1B3 inh | PAFAH1B2 FP inh | PP5 primary | pPAFAH inh | PAFAH2 FP inh
Cc1ccc(N=Nc2ccc3ccccc3c2O)cc1 | n | 52 | 86 | n | n | 35
O=C(Nc1cccc(Cl)c1N1CCOCC1)c1cccnc1Cl | n | n | n | n | n | n
COc1ccccc1Nc1ccc(NS(=O)(=O)c2ccc(C(C)=O)cc2)cc1 | n | n | n | n | 34 | n
Cn1nccc1C(=O)OCC(=O)Nc1ccc(S(N)(=O)=O)cc1 | n | n | n | n | n | n
O=c1[nH]c(=S)[nH]c2c1C(c1ccc(Br)cc1)c1c([nH]c(=S)[nH]c1=O)O2 | n | n | n | n | 27 | 55
Cc1cccc2c(N=O)c(O)[nH]c12 | n | 53 | 30 | n | 31 | n
O=C(COc1ccc(Br)cc1)NC(=S)Nc1ccccc1N1CCOCC1 | n | n | 26.2 | n | n | n
COc1cc(CC(=O)OCC(=O)N2CCCCC2)cc(OC)c1OC | n | n | n | n | n | n
O=C(O)Cc1ccc(-c2ccccc2-c2ccccc2)cc1 | n | n | 80 | n | 29 | n
N#Cc1c(NC(=O)C2CC=CCC2C(=O)O)sc2c1CCCCCC2 (configuration not stated) | n | n | 45 | n | n | n
Nc1c(C(=O)NCC2CCCO2)sc2nc3c(c(-c4ccco4)c12)CC/C3=C\c1ccco1 (configuration not stated) | x | 39 | 24 | x | x | 54
CC(C)(C)OC(=O)N1CCC(NC(=O)c2nc[nH]c2C(=O)NCC(=O)OCc2ccccc2)CC1 | n | n | n | n | 33 | n
Cc1ccc(S(=O)(=O)Oc2cc(N)c3c(n2)CCC3)cc1 | n | n | n | n | n | n
O=C(NCC1CCCO1)c1ccc(COc2ccc(Cl)cc2)cc1 (configuration not stated) | n | n | 29 | n | n | n
COc1ccccc1CNC(=O)c1n[nH]c2ccccc12 | n | n | n | n | 28 | n
O=c1cc(CN2CC(O)Cc3ccc4ccccc4c32)nc2sccn12 (configuration not stated) | n | n | n | n | n | n
CCN(CC(=O)NCc1ccc(F)cc1)CC(=O)Nc1cc(S(=O)(=O)N(C)C)ccc1C | n | n | n | n | 29 | n
Cc1cccc(N=Cc2cc3c(cc2[N+](=O)[O-])OCO3)c1 | n | n | n | n | 28 | n
C=C[C@]1(C)C=C2CC[C@H]3[C@@](C)(CCC[C@@]3(C)C(=O)O)[C@@H]2CC1 | x | n | 48 | x | n | n
COc1ccccc1NC(=O)c1ccc(NC(=O)COC(=O)C(C)C)cc1 | n | n | n | n | n | n
CCSc1nnc(NC(=O)C2Cc3ccccc3CN2S(=O)(=O)CC)s1 (configuration not stated) | n | n | n | n | n | n
N#Cc1c(N)sc2c1CCCCCC2 | n | n | 28 | n | n | n
O=C1c2cccc3c(O)ccc(c23)C(=O)N1c1ccc(Cl)cc1 | n | 27 | n | n | 28 | 42
O=C(COC(=O)/C=C/c1ccc(Cl)cc1)NC(=O)NCc1ccccc1 | n | n | n | n | n | n
CCN(CC(=O)Nc1ccc(OC)cc1)C(=O)c1ccc2[nH]c3c(c2c1)CC(C)CC3 (configuration not stated) | n | n | 27 | n | n | n
SMILES | PP1 counter | PAFAH1B3 inh | PAFAH1B2 FP inh | PP5 primary | pPAFAH inh | PAFAH2 FP inh
O=C(CCN1C(=O)/C(=C/c2ccccc2Cl)SC1=S)NC1=NCCS1 | n | n | 34 | n | n | n
Cc1ccc(SCC(=O)OCC(=O)N(C)CC(=O)Nc2ccc(F)cc2)cc1 | n | n | 43.8 | n | 26.7 | n
COC(=O)c1ccccc1NC(=O)CN1CCC(C(=O)c2ccc3c(c2)OCCO3)CC1 | n | n | n | n | 33 | n
CCCc1cc(=O)[nH]c(SCC(=O)Nc2ccc(C)cc2)n1 | n | n | n | n | n | n
O=C(c1ccc(OC2CCN(C/C=C/c3ccc(F)cc3)CC2)cc1)N1CCCC1 | n | n | n | n | n | n
N=C1/C(=C\c2coc3ccc(O)cc3c2=O)C(=O)N=C2SC=CN12 | n | n | n | n | 26 | n
Cc1ccc(C)c(NC(=S)NC(C)C(c2cccs2)N2CCOCC2)c1 (configuration not stated) | n | n | n | n | n | n
CSc1ncnc2ncn(C)c12 | x | n | n | x | x | n
CCOCCSc1nc2c(c(-c3cccs3)c1C#N)CC/C2=C/c1cccs1 | n | n | n | n | 27 | n
O=C(O)C1C2C=CC3(CN(c4cccc(C(F)(F)F)c4)C(=O)C13)O2 (configuration not stated) | n | n | 25 | n | n | n
C/C=C/c1ccc(OCC(=O)OCC(=O)NC2CC2)c(OC)c1 | x | n | n | x | x | n
CC(C)(O)P(C)(=O)c1ccccc1 (configuration not stated) | n | n | n | n | n | n
CCN(CC(=O)NCc1cccs1)C(=O)/C=C/c1cc(OC)ccc1OC | n | n | n | n | n | n
O=C(CNC(=O)c1ccco1)NCc1ccc2c(c1)OCO2 | x | n | n | x | n | n
O=C(COC(=O)C12CC3CC(CC(Br)(C3)C1)C2)Nc1c(F)cccc1F | x | n | 35 | x | n | n
Cc1cc(C(C)(C)C)cc(S(=O)(=O)Nc2cccc(C(=O)O)c2)c1C | n | n | 30 | n | n | n
O=C(CNC(=O)c1cccc(Br)c1)N/N=C/c1cc(Br)cc(Br)c1O | n | n | 31 | n | n | n
O=C(O)c1ccc(N=N/C(=N\Nc2ccc(C(=O)O)cc2)c2ccccc2)cc1 | n | n | n | n | 27 | n
CCC(=Cc1ccc(CC)cn1)CC | n | n | n | n | n | n
Cc1ccc(S(=O)(=O)n2cc(CO)c3ccccc32)cc1 | x | n | 47 | x | x | n
NS(=O)(=O)c1ccc(NC(=O)COC(=O)C2CCCCC2)cc1 | n | n | n | n | n | n
CCC(=O)Nc1ccc(S(=O)(=O)Nc2cccc(C)c2)cc1OC | n | n | n | n | 30.2 | n
N#Cc1c(N)sc(=S)c2c1CCCCC2 | n | n | n | n | 29 | 45
CN(CCCCCCCCC(=O)/C=N/O)Cc1ccccc1 | n | n | n | n | n | n
CC1CC=C(O)C12OCC(C)(C)CO2 (configuration not stated) | x | n | n | x | x | n
O=C(N/N=C/c1c[nH]c2ccccc12)c1ccc(O)c(O)c1 | n | n | 25 | n | n | n
Cc1ccc(NC(=O)CCn2c(=O)[nH]c3ccsc3c2=O)cc1F | n | n | n | n | n | n
CCc1cccc(NC(=O)c2ccc(NS(=O)(=O)c3c(C)noc3C)cc2)c1 | n | n | n | n | 29 | n

Screens deposited in PubChem BioAssay by The Scripps Research Institute Molecular Screening Center.
